Where a name gives a salt, the structure may show the parent alone. ± gives the standard deviation of the averaged measurements.
Legend:
[1] = system: Saccharomyces cerevisiae BY4741 SeMeCo community; experiment: mean cell size (pixel area) (pixels); higher = larger cells; details: 10 µM; 24 h; SM minimal medium
In short: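 Mean cell pixel area per well was measured in a four-plasmid fluorescent community of Saccharomyces cerevisiae BY4741, where every plasmid complements one auxotrophy and carries a fluorescent marker. Cells from an overnight preculture at OD600 = 1.0 were diluted to OD600 = 0.3 and dispensed at 70 µl into 384-well plates acoustically predosed with drug to a final 10 µM in SM medium. Incubation lasted 24 h, followed by paraformaldehyde fixation, automated confocal imaging and analysis in Harmony. Reported figures are averaged over 3 replicates. Same SeMeCo high-content imaging drug screen: Selleck FDA-approved drugs at 10 µM, 24 h in SM medium, 384-well plates, 3 replicates.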

[2] = system: Saccharomyces cerevisiae BY4741 SeMeCo community; experiment: z-score of prototroph abundance vs DMSO median; higher = larger share of this subpopulation than in DMSO controls; details: 10 µM; 24 h; SM minimal medium; subpopulation (auxotrophy): Prototroph
In short: (§1)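 A community of Saccharomyces cerevisiae BY4741 was built from four plasmids that each restored one auxotrophy and encoded a distinct fluorescent protein. Pre-grown overnight to OD600 1.0 and diluted to 0.3, it was dispensed at 70 µl into 384-well plates acoustically predosed with library drugs for a final 10 µM, and grown 24 h in minimal SM medium. Cells were then paraformaldehyde-fixed and imaged by automated confocal microscopy. Thresholds and autofluorescence correction came from single-auxotroph fluorescent strains, and each subpopulation's abundance was scored as a z-score relative to the vehicle-well median.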

[3] = system: Saccharomyces cerevisiae BY4741 SeMeCo community; experiment: z-score of subpopulation abundance vs DMSO median, subpopulation auxotrophic for M; higher = larger share of this subpopulation than in DMSO controls; details: 10 µM; 24 h; SM minimal medium; subpopulation (auxotrophy): M
In short: as §1

[4] = system: Saccharomyces cerevisiae BY4741 SeMeCo community; experiment: z-score of subpopulation abundance vs DMSO median, subpopulation auxotrophic for L; higher = larger share of this subpopulation than in DMSO controls; details: 10 µM; 24 h; SM minimal medium; subpopulation (auxotrophy): L
In short: as §1

[5] = system: Saccharomyces cerevisiae BY4741 SeMeCo community; experiment: z-score of subpopulation abundance vs DMSO median, subpopulation auxotrophic for U; higher = larger share of this subpopulation than in DMSO controls; details: 10 µM; 24 h; SM minimal medium; subpopulation (auxotrophy): U
In short: as §1

[6] = system: Saccharomyces cerevisiae BY4741 SeMeCo community; experiment: z-score of subpopulation abundance vs DMSO median, subpopulation auxotrophic for H; higher = larger share of this subpopulation than in DMSO controls; details: 10 µM; 24 h; SM minimal medium; subpopulation (auxotrophy): H
In short: as §1

[7] = system: Saccharomyces cerevisiae BY4741 SeMeCo community; experiment: z-score of subpopulation abundance vs DMSO median, subpopulation auxotrophic for LU; higher = larger share of this subpopulation than in DMSO controls; details: 10 µM; 24 h; SM minimal medium; subpopulation (auxotrophy): LU
In short: as §1

[8] = system: Saccharomyces cerevisiae BY4741 SeMeCo community; experiment: z-score of subpopulation abundance vs DMSO median, subpopulation auxotrophic for LM; higher = larger share of this subpopulation than in DMSO controls; details: 10 µM; 24 h; SM minimal medium; subpopulation (auxotrophy): LM
In short: as §1

[9] = system: Saccharomyces cerevisiae BY4741 SeMeCo community; experiment: z-score of subpopulation abundance vs DMSO median, subpopulation auxotrophic for HM; higher = larger share of this subpopulation than in DMSO controls; details: 10 µM; 24 h; SM minimal medium; subpopulation (auxotrophy): HM
In short: as §1

[10] = system: Saccharomyces cerevisiae BY4741 SeMeCo community; experiment: z-score of subpopulation abundance vs DMSO median, subpopulation auxotrophic for HU; higher = larger share of this subpopulation than in DMSO controls; details: 10 µM; 24 h; SM minimal medium; subpopulation (auxotrophy): HU
In short: as §1

[11] = system: Saccharomyces cerevisiae BY4741 SeMeCo community; experiment: z-score of subpopulation abundance vs DMSO median, subpopulation auxotrophic for UM; higher = larger share of this subpopulation than in DMSO controls; details: 10 µM; 24 h; SM minimal medium; subpopulation (auxotrophy): UM
In short: as §1

[12] = system: Saccharomyces cerevisiae BY4741 SeMeCo community; experiment: z-score of subpopulation abundance vs DMSO median, subpopulation auxotrophic for HL; higher = larger share of this subpopulation than in DMSO controls; details: 10 µM; 24 h; SM minimal medium; subpopulation (auxotrophy): HL
In short: as §1

[13] = system: Saccharomyces cerevisiae BY4741 SeMeCo community; experiment: z-score of subpopulation abundance vs DMSO median, subpopulation auxotrophic for HLU; higher = larger share of this subpopulation than in DMSO controls; details: 10 µM; 24 h; SM minimal medium; subpopulation (auxotrophy): HLU
In short: as §1

[14] = system: Saccharomyces cerevisiae BY4741 SeMeCo community; experiment: z-score of subpopulation abundance vs DMSO median, subpopulation auxotrophic for HLM; higher = larger share of this subpopulation than in DMSO controls; details: 10 µM; 24 h; SM minimal medium; subpopulation (auxotrophy): HLM
In short: as §1

[15] = system: Saccharomyces cerevisiae BY4741 SeMeCo community; experiment: z-score of subpopulation abundance vs DMSO median, subpopulation auxotrophic for HUM; higher = larger share of this subpopulation than in DMSO controls; details: 10 µM; 24 h; SM minimal medium; subpopulation (auxotrophy): HUM
In short: as §1

[16] = system: Saccharomyces cerevisiae BY4741 SeMeCo community; experiment: z-score of subpopulation abundance vs DMSO median, subpopulation auxotrophic for LUM; higher = larger share of this subpopulation than in DMSO controls; details: 10 µM; 24 h; SM minimal medium; subpopulation (auxotrophy): LUM
In short: as §1

[17] = system: Saccharomyces cerevisiae BY4741 SeMeCo community; experiment: z-score of subpopulation abundance vs DMSO median, subpopulation auxotrophic for HLUM; higher = larger share of this subpopulation than in DMSO controls; details: 10 µM; 24 h; SM minimal medium; subpopulation (auxotrophy): HLUM
In short: as §1

| Compound | mean cell size [1] | z-score of prototroph abundance [2] | z-score of subpopulation abundance [3] | z-score of subpopulation abundance [4] | z-score of subpopulation abundance [5] | z-score of subpopulation abundance [6] | z-score of subpopulation abundance [7] | z-score of subpopulation abundance [8] | z-score of subpopulation abundance [9] | z-score of subpopulation abundance [10] | z-score of subpopulation abundance [11] | z-score of subpopulation abundance [12] | z-score of subpopulation abundance [13] | z-score of subpopulation abundance [14] | z-score of subpopulation abundance [15] | z-score of subpopulation abundance [16] | z-score of subpopulation abundance [17] |
| --- | --- | --- | --- | --- | --- | --- | --- | --- | --- | --- | --- | --- | --- | --- | --- | --- | --- |
| CCNC(=O)[C@@H]1CCCN1C(=O)[C@H](CCCNC(=N)N)NC(=O)[C@H](CC(C)C)NC(=O)[C@@H](CC(C)C)NC(=O)[C@H](Cc1ccc(O)cc1)NC(=O)[C@H](CO)NC(=O)[C@H](Cc1c[nH]c2ccccc12)NC(=O)[C@H](Cc1c[nH]cn1)NC(=O)[C@@H]1CCC(=O)N1 [Leuprolide Acetate] | 12.5 ± 0.15 | -0.62 | 0.38 | 0.44 | 0.31 | 0.67 | -0.03 | 0.63 | 0.95 | 1.03 | 0.23 | 0.14 | 0.54 | 0.28 | 0.45 | 0.35 | 0.75 |
| Nc1nnc(-c2cccc(Cl)c2Cl)c(N)n1 [Lamotrigine] | 12.37 ± 0.07 | -1.13 | 0.91 | 2.5 | -0.91 | 0.08 | 0.85 | 1.83 | 1.25 | -0.39 | – | 1.44 | 0.23 | 0.44 | 0.8 | 1.86 | 1.58 |
| NC[C@H]1O[C@H](O[C@H]2[C@H](O)[C@@H](O[C@H]3O[C@H](CO)[C@@H](O)[C@H](N)[C@H]3O)[C@H](N)C[C@@H]2N)[C@H](N)C[C@@H]1O [Tobramycin] | 11.72 ± 0.043 | 0.02 | 0.73 | -0.45 | 0.79 | -1.81 | -0.02 | -0.17 | -0.2 | 0 | 0.54 | -0.46 | -0.41 | -1.18 | 0.03 | -0.69 | -1.08 |
| Oc1cccc(O)c1 [Resorcinol] | 12.4 ± 0.22 | 0.94 | -0.66 | -0.23 | 0.1 | -0.05 | -1.33 | -0.4 | -0.29 | -0.64 | – | -0.43 | 0 | -0.64 | -0.96 | -0.89 | -0.65 |
| C[C@@H](CN1CC(=O)NC(=O)C1)N1CC(=O)NC(=O)C1 [Dexrazoxane HCl (ICRF-187, ADR-529)] | 12.49 ± 0.096 | 0.46 | 0.18 | -1.96 | 0.64 | -0.64 | -0.36 | -1.65 | -0.36 | -0.7 | 0.22 | – | -1.07 | -0.81 | -0.23 | -0.98 | -0.79 |
| CO[C@@]1(NC(=O)CSC[C@@H](N)C(=O)O)C(=O)N2C(C(=O)O)=C(CSc3nnnn3C)CS[C@@H]21 [Cefminox Sodium] | 12.6 ± 0.55 | -0.58 | -0.58 | 1.5 | 0.77 | 1.45 | 0.8 | -0.15 | -0.24 | 0.16 | 0 | 1.62 | 0.47 | 3.56 | -0.35 | -0.31 | -0.45 |
| Nc1nc(N)c2nc(-c3ccccc3)c(N)nc2n1 [Triamterene] | 12.6 ± 0.17 | 3.28 | 4.86 | 3.9 | -8.02 | 2.44 | -7.06 | 5.63 | 3.53 | -7.52 | -9.3 | – | -3.55 | 2.07 | -6.05 | -4.47 | -1.58 |
| CCN1CC(CCN2CCOCC2)C(c2ccccc2)(c2ccccc2)C1=O (stereo unspecified) [Doxapram HCl] | 12.5 ± 0.14 | 0.14 | 0 | -1.14 | 0.42 | -0.42 | -1.17 | -0.29 | -0.61 | -0.57 | 0.7 | -1.3 | -0.53 | -1.09 | 0.9 | -0.43 | -0.71 |
| CC[C@H]1OC(=O)[C@H](C)[C@@H](O[C@H]2C[C@@](C)(OC)[C@@H](O)[C@H](C)O2)[C@H](C)[C@@H](O[C@@H]2O[C@H](C)C[C@H](N(C)C)[C@H]2O)[C@](C)(O)C[C@@H](C)[C@@H]2N[C@@H](COCCOC)O[C@H]([C@H]2C)[C@]1(C)O [Dirithromycin] | 12.3 ± 0.27 | 0.11 | 0.26 | 0.38 | 0.26 | -0.21 | 0.32 | 0.49 | -0.53 | -0.26 | -0.05 | – | -0.71 | -0.77 | -0.1 | 0.3 | -0.46 |
| CC(C)(C)CC(C)(C)c1ccc(OCCOCC[N+](C)(C)Cc2ccccc2)cc1 [Benzethonium Chloride] | 11.7 ± 0.27 | 0.89 | -2.12 | -0.55 | 0.39 | 0.3 | -0.86 | -0.72 | -1.27 | 0.13 | -0.2 | – | -0.61 | -0.12 | -0.76 | 0.65 | 0.07 |
| CO/N=C(\C(=O)N[C@@H]1C(=O)N2C(C(=O)OCOC(=O)C(C)(C)C)=C(/C=C\c3scnc3C)CS[C@H]12)c1csc(N)n1 [Cefditoren Pivoxil] | 12.3 ± 0.23 | -0.6 | 0.2 | 1.38 | -0.88 | 0.56 | 0.07 | 1.47 | 1.45 | -0.64 | -0.06 | – | 0.74 | 0.31 | 0.78 | 1.12 | 0.48 |
| CCOc1cc(N)c([N+](=O)[O-])cc1C(=O)NC1CCN(CC2CC=CCC2)CC1 (stereo unspecified) [Cinitapride Hydrogen Tartrate] | 12.3 ± 0.2 | -1.19 | 0.87 | -0.2 | 1.07 | -0.46 | 0.88 | 0.4 | 0.24 | 0.74 | – | -0.01 | 0.47 | -0.29 | 1.26 | 0.94 | 0.5 |

Reference: the supplement of paper PMC8975748
